RPL19A TOR yeast: modulators of TOR pathway RPL19A-GFP in S. cerevisiae; 0.3% of 330,000 active; percent response vs DMSO, % at 10 µM; S. cerevisiae RPL19A-GFP strain, flow cytometry, 3 h; stronger effect = lower value;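 active = percent response vs DMSO below 50%; inconclusive = fewer than 70 events counted for the yeast strain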;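 also: median channel GFP fluorescence of the barcoded RPL19A-GFP strain; lower means less RPL19A-GFP as with rapamycin TOR inhibition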
MEP2-GFP yeast: yeast TOR pathway MEP2-GFP modulation. S. cerevisiae MEP2-GFP strain, flow cytometry GFP, 3 h; 100% = DMSO control level. GFP response vs DMSO, % at 10 µM. 0.51% of 330,000 active;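 active = GFP response versus DMSO above a set limit, roughly screen mean plus 3 SD, cut at about 180% in these data; inconclusive = fewer than 70 cells counted for a yeast strain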;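 also: median GFP fluorescence of the barcode-gated MEP2-GFP cells per well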
CIT2 TOR yeast: alters CIT2-GFP fluorescence in TOR pathway yeast screen; S. cerevisiae CIT2-GFP strain, flow cytometry, 3 h; 100 means same as DMSO wells; GFP response vs DMSO, % at 10 µM; 0.065% of 320,000 active; AID 2029;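 active = GFP response relative to DMSO above a set limit, near the screen mean plus 3 SD, cut at about 150% in these data; inconclusive = Fewer than 70 cells measured for a yeast strain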;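 also: ratio of well median GFP fluorescence to mean of DMSO wells on the plate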
LAP4-GFP MLPCN: modulators of TOR pathway LAP4-GFP in S. cerevisiae | GFP response vs DMSO, % at 10 µM | S. cerevisiae LAP4-GFP multiplex, flow cytometry GFP, 3 h; median GFP as percent of DMSO wells | 0.34% of 320,000 active | AID 2023;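 active = GFP response vs DMSO above a set limit, about the screen mean plus 3 SD, cut at about 150% in these data; inconclusive = under 70 cell events counted for the yeast strain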
AGP1-GFP MLPCN: yeast TOR pathway AGP1-GFP modulation | AID 2066 | GFP response vs DMSO, % at 10 µM | S. cerevisiae AGP1-GFP multiplex flow cytometry, 3 h; GFP as percent of DMSO wells | 0.02% of 320,000 active;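 active = GFP response relative to DMSO above a set limit, near screen average plus 3 SD, cut at about 150% in these data; inconclusive = fewer than 70 cells counted for the yeast strain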;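 also: median GFP channel fluorescence of the gated AGP1 strain per well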
Hits are given with their value; – = inactive; ? = inconclusive; · = not tested or not shown; ! = not confirmed by another sample; [ ] = dose if it differs, or a comment. The list is not random: actives were taken first. Their share in the collection is about 0.89%.

SMILES | RPL19A TOR yeast | MEP2-GFP yeast | CIT2 TOR yeast | LAP4-GFP MLPCN | AGP1-GFP MLPCN
COc1ccc(C(=O)NCCc2c[nH]c3ccccc23)cc1S(=O)(=O)N1CCOCC1 | · | 233.3[may fluoresce violet] | ? | – | ?
O=C(NC(c1ccccc1)C(Cl)Cl)c1ccccc1 (stereo not given) | – | – | – | – | 151.0
N=c1oc2cc(O)ccc2cc1C(=O)Nc1ccc(Cl)cc1 | 38[may fluoresce violet] | 227[may fluoresce violet] | ? | – | ?
COc1ccccc1C(=O)NCCC(=O)Nc1cccc(C)n1 | – | – | – | – | –
O=S(=O)(c1cccc(S(=O)(=O)N2CCOCC2)c1)N1CCCCC1 | 40[may fluoresce violet] | 279[may fluoresce violet] | ? | – | ?
Cc1cc(C)cc(NC(=O)C(OC(=O)Cn2cnc3c2c(=O)n(C)c(=O)n3C)c2ccccc2)c1 (stereo not given) | – | – | – | – | –
O=C(C1CCC1)N1CCc2cc(S(=O)(=O)N3CCN(c4ccccn4)CC3)ccc21 | – | – | – | – | –
OC(CN1CCOCC1)CN1CCOCC1 | – | 225.7[may fluoresce violet] | ? | – | ?
COc1ccc(Cl)cc1NC(=O)CSc1nnc(COc2ccccc2)n1C | – | – | – | – | –
Cc1ccc(NC(=O)CS(=O)CC(=O)N2CCN(c3ccccc3)CC2)cc1 (stereo not given) | – | – | – | – | –
Cc1nn(Cc2c(Cl)cccc2Cl)c(C)c1C(=O)NCc1ccc(C)n1C | – | 216[may fluoresce violet] | ? | – | ·
Cc1nc([N+](=O)[O-])cn1CC(O)c1ccccc1 (stereo not given) | – | – | – | – | –
O=C(COc1cccc(F)c1)N[C@@H](Cc1ccccc1)c1nc2ccccc2[nH]1 | – | – | – | – | –
OC(CNCCCN1CCCCC1)COc1ccccc1 (stereo not given) | · | 198[may fluoresce violet] | ? | – | –
COc1ccc(NC(=O)CSc2n[nH]c(-c3ccccn3)n2)cc1 | 37.0[may fluoresce violet] | 313.6[may fluoresce violet] | ? | – | ?
CCOC(=O)Cc1csc(NC(=O)CSc2nnc(-c3ccc(F)cc3)o2)n1 | – | – | – | – | –
O=C1c2cccc3c([N+](=O)[O-])ccc(c23)C(=O)N1c1ccc(Cl)cn1 | – | 349[may fluoresce violet] | ? | 249[may fluoresce violet] | –
COc1ccccc1-c1nnc(NC(=O)c2ccc(S(=O)(=O)N3CCCC3)cc2)o1 | – | – | – | 169.3 | –
CSc1nc2c(c(=O)[nH]c(=O)n2C)n1C/C=C(\C)Cl | – | – | – | – | –
Cc1ccc2occ(/C=N/NC(=O)[C@@H](N)Cc3ccccc3)c(=O)c2c1 | – | – | – | – | –
CN(C)/C=C1\C(=O)Nc2ccccc21 | · | – | – | – | –
Cc1ccc(O)c(CNc2cnc3ccccc3c2)c1 | – | 223[may fluoresce violet] | ? | – | –
COc1cccc(S(=O)(=O)NCc2ccc(C(=O)NCC3CCCO3)cc2)c1 (stereo not given) | – | 190[may fluoresce violet] | ? | – | –
COc1ccccc1C(=O)NC(CCSC)C(=O)NCC(c1cccs1)N(C)C (stereo not given) | – | – | – | – | –
c1ccc(-c2n[nH]c(-c3ccccn3)n2)nc1 | 13.5![may fluoresce violet] | 179.6![may fluoresce violet] | ? | – | ?
SMILES | RPL19A TOR yeast | MEP2-GFP yeast | CIT2 TOR yeast | LAP4-GFP MLPCN | AGP1-GFP MLPCN
CCOc1ccc(N=C2NC(=O)SC2CC(=O)OC)cc1 (stereo not given) | – | – | – | – | –
COc1ccc(NS(=O)(=O)c2cc(OC)ccc2OC)cc1 | 45[may fluoresce violet] | 267[may fluoresce violet] | ? | – | ?
CC1CCCCN1C(=O)CSc1nnc(-c2ccccc2F)o1 (stereo not given) | – | – | – | – | –
O=C1CCC([N+](=O)[O-])C(c2ccc(Cl)c([N+](=O)[O-])c2)N1 (stereo not given) | – | – | – | – | –
Cc1ccc(C)c(OCc2n[nH]c(=S)o2)c1 | – | – | – | – | –
Oc1ccc(C2C(c3ccccc3)=NN=C(c3ccccc3F)N2O)c(O)c1 (stereo not given) | 35.9[may fluoresce violet] | 211.1[may fluoresce violet] | ? | – | –
O=C1CNC(=O)N1 | 40[may fluoresce violet] | 236[may fluoresce violet] | ? | – | ?
O=S(=O)(/N=C(/c1ccccc1)N1CCOCC1)c1ccc(Br)cc1 | – | – | – | – | –
COc1ccccc1/C=C(/NC(=O)c1ccccc1)C(=O)NCCN1CCOCC1 | 44.5[may fluoresce violet] | 261.3[may fluoresce violet] | ? | – | ?
Cn1cccc1C(=O)C(=O)Nc1ccc(F)c(F)c1 | 47[may fluoresce violet] | – | ? | – | ?
Cc1ccccc1NC(=O)CSc1nc2scc(C)c2c(=O)[nH]1 | – | – | – | – | –
CCCCN(C(=O)CCC(=O)Nc1cc(C)on1)C(C(=O)NC1CCCC1)c1ccc(OCC)cc1 (stereo not given) | – | – | – | – | –
CS/C(=N\S(=O)(=O)c1ccccc1)c1ccccc1 | – | – | – | – | –
COC(=O)C1=C(C)NC(C)=C(C(=O)OC)C1c1ccc(-c2cccc([N+](=O)[O-])c2)o1 | 45.6[may fluoresce violet] | 203.3[may fluoresce violet] | ? | – | –
